About 1,000 (0.32%) of roughly 310,000 compounds were called active. These entries were drawn from the full list. Measured potencies and affinities stand elsewhere. Values without a mark were called inactive. How the calls were made is not given here.
Test: Inhibition of PhoP regulon, Salmonella typhi GFP reporter cells, confirmation, 4 h (AID 1850);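 further: 0% = induced wells with vehicle and 100% = uninduced wells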
Conditions: Salmonella Typhi PhoP-promoter GFP reporter, fluorescence, at 50 µM, hits give high values

Point of comparison: `O=C(N/N=C/c1coc2ccc(Cl)cc2c1=O)c1ccncc1`, inhibition -3.86%. Against it:
- Cc1nc2c(C#N)cnn2c2c1CCN(Cc1ccccc1)N2C — higher, 0.51%
- Nc1cc(N2CCCCCC2)c2nonc2c1[N+](=O)[O-] — higher, -0.89%
- Nc1ccc2nonc2c1[N+](=O)[O-] — lower, -75.7%
- COCCn1c(=S)[nH]c2cc(C(=O)NCCCN3CCOCC3)ccc2c1=O — higher, -1.91%
- O=C(NC1CCSC1=O)c1cccc(Cl)c1 (stereo not given) — higher, 3.01%
- CCN1/C(=C\C=C\C2=[N+](CC)c3ccccc3C2(C)C)C(C)(C)c2ccccc21 — lower, -46.5%
- CN1/C(=C\C=O)C(C)(C)c2ccccc21 — higher, 1.84%
- O=C(Nc1cc2c3c(c1)CC(=O)N3CCC2)c1cccc(F)c1 — higher, 6.53%
- O=C(c1ccc(F)cc1)c1ccc(N2CCCCC2)cc1 — lower, -11.2%
- CN(CC(=O)Nc1ccc(S(N)(=O)=O)cc1)c1ccccc1 — higher, 14.4%
- Cc1ccccc1NC(=O)c1ccccc1O — higher, 4.26%
- CSc1ccccc1C(=O)Nc1cc(C)ccc1C — higher, 7.98%
- O=C(N/N=C/c1cc2ccccc2[nH]1)c1ccccc1Cl — higher, 12.6%
- O=[N+]([O-])c1cccc(-c2cc3ccccc3[nH]2)c1 — lower, -7.23%
- COc1ccc(N(CC(=O)N2CCN(c3cc(C)ccc3C)CC2)S(=O)(=O)c2c(C)noc2C)cc1 — higher, 4.32%
- CCC(C)NC(=O)C1c2ccccc2C(=O)N(c2ccc(OC)cc2)C1c1ccc(OC)cc1 (stereo not given) — higher, -3.48%
- Nc1nonc1-n1nnc(C(=O)N/N=C/c2ccc(Br)cc2)c1CSC1=NCCS1 — higher, 6.84%
- O=C(N/N=C/c1cc(Br)c(O)c(Br)c1O)c1cccnc1 — lower, -12.7%
- O=C(N/N=C/c1cc2c(cc1Cl)OCO2)c1ccncc1 — lower, -3.87%
- O=C(N/N=C/c1cc(Br)c(O)c(Br)c1)c1cccnc1 — higher, 19.1%
- O=C(N/N=C/c1ccccc1Cl)c1ccncc1 — higher, -2.44%
- O=C(N/N=C/c1ccc(O)cc1O)c1ccncc1 — higher, 1.18%
- O=C(N/N=C/c1cc2ccccc2nc1Cl)c1ccncc1 — higher, -3.32%
- Nc1nonc1-n1nnc(C(=O)N/N=C/c2c(Cl)cccc2Cl)c1CSC1=NCCS1 — lower, -8.07%
- COc1ccc(CNC(=O)CCNS(=O)(=O)c2ccc(Br)s2)cc1 — higher, -1.05%
- O=C(CN1C(=O)C2C3C=CC(C3)C2C1=O)Nc1nc(SCc2ccc(Cl)cc2)n[nH]1 (stereo not given) — higher, 3.67%
- O=C(O)COCC(=O)NC1CCN(Cc2ccccc2)CC1 — higher, -0.41%
- CC(CN1CCCCC1)OC(=O)c1ccccc1F (stereo not given) — higher, -3.63%
- Cc1nn(C(C)C(=O)NC2CCC(C)CC2)c(=O)c2nn(-c3ccccc3)c(C)c12 (stereo not given) — lower, -5.27%
- Cc1ccc(Cl)cc1NC(=O)C1CC(=O)Nc2ncnn21 (stereo not given) — lower, -13%
- O=C(N/N=C/c1ccccc1O)NC12CC3CC(CC(C3)C1)C2 — higher, 6.48%
- O=C(C[n+]1ccccc1)N/N=C/c1cc(Br)cc(Br)c1O — higher, 1.91%
- CNC(=S)N/N=C/c1cc(Br)cc(Br)c1O — higher, 6.75%
- O=C(N/N=C/c1ccc(Cl)cc1Cl)c1ccncc1 — lower, -12.1%
- Nc1nonc1C(=O)N/N=C/c1cc2c(cc1Br)OCO2 — lower, -18.8%
- O=C1NCCCC1C(=O)N/N=C/c1ccccc1O (stereo not given) — lower, -6.72%
- Nc1nonc1C(=O)N/N=C/c1ccc(Br)o1 — lower, -7.75%
- CCOC(=O)C1CCCCN1Cc1cccc(OC)c1OC (stereo not given) — lower, -6.91%
- CCC(=O)NC(=S)Nc1ccc(NC(=O)c2ccco2)c(OC)c1 — lower, -4.57%
- Cc1cc(=O)c(C(=O)O)nn1-c1cccc(C(F)(F)F)c1 — higher, 3.22%
- Cc1[nH]n(-c2ccccc2)c(=O)c1/C=N/NC(=O)c1ccc(O)cc1O — higher, 4.8%
- Cc1ccc(C)c(CN2CCC(CNC(=O)CCc3nnc4ccc(N5CCCCC5)nn34)CC2)c1 — higher, -0.65%
- O=C(CSc1nnc(CNC(=O)c2cccs2)o1)Nc1cccc(Cl)c1 — lower, -8.62%
- O=C(CC1SC(N2CCCC2)=NC1=O)Nc1ccc(C(=O)N2CCN(c3cccc(Cl)c3)CC2)cc1 (stereo not given) — lower, -3.88%
- Cc1ccc(S(=O)(=O)N[C@@H](CO)C(=O)N[C@@H](Cc2ccc(O)cc2)C(=O)O)cc1 — higher, 3.35%
- Cc1ccc2c(c1)NC(=O)C(CC(=O)NCCCN1CCCCC1)O2 (stereo not given) — lower, -5.47%
- COc1cc(Cl)c(C)cc1NC(=O)CCCN1C(=O)CCC1=O — lower, -6.87%
- CN1CCN(C(=O)c2ccc(CS(=O)Cc3ccc(Cl)cc3)o2)CC1 (stereo not given) — higher, -3.59%
- COc1cccc(CNS(=O)(=O)c2ccc(S(=O)(=O)NC3CC3)cc2)c1 — higher, 0.68%
- CCCc1cc(=O)oc2c3c(cc(OCC(=O)N4CCC[C@H]4C(=O)O)c12)OC(C)(C)CC3 — higher, -1.72%
- COc1ccc(CNC(=O)CSc2nnnn2-c2ccc(O)cc2)cc1 — higher, 4.45%
- Cc1ccc(CN2CCC(CNS(=O)(=O)c3ccc(-c4ccc(=O)[nH]n4)s3)CC2)cc1 — lower, -17.1%
- Cc1ccc(Nc2nc(N)nc(CSC(=S)N3CCN(c4ccccc4)CC3)n2)cc1 — higher, 5.34%
- COc1ccccc1NC(=O)Nc1ccc(CC#N)cc1 — lower, -23.3%
- O=c1oc2ccccc2n1Cc1ccccc1F — higher, 0.75%
- O=c1[nH]cc(NCCc2ccccc2)c(=O)[nH]1 — higher, 2.68%
- O=C(N/N=C/c1cccnc1)c1cccc(Cl)c1 — higher, 41%
- O=C(N/N=C/c1cc(Cl)ccc1O)c1ccc(Br)cc1 — lower, -15.2%
- O=C(CP(=O)(c1ccccc1)c1ccccc1)N/N=C/c1cc(Br)cc(Br)c1O — higher, -0.96%
- COc1c(Br)cc(Br)cc1/C=N/NC(=O)c1ccncc1 — lower, -12.1%
- O=C(N/N=C/c1cc([N+](=O)[O-])ccc1O)c1ccncc1 — higher, 12.7%
- O=C(N/N=C/c1cc(Br)cc(Br)c1O)c1cccc(S(=O)(=O)N2CCOCC2)c1 — higher, 17.9%
- O=C(CNC(=O)c1ccncc1)N/N=C/c1cc(Br)ccc1O — higher, 14.9%
- CC(=O)Nc1ccc(C(=O)N/N=C/c2cc(Br)cc(Br)c2O)cc1 — lower, -13.1%

From PubChem BioAssay AID1850 (Southern Research Specialized Biocontainment Screening …, 2009)
